# Assay results from article PMC5540273 (PLoS ONE, 2017).
# System: LTK
# Settings: concentration: 1 μM, replicates: in singlicate; n = 1
# 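Note: KINOMEscan kinase panel screen.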
row,Structure (SMILES),%Inh
1,Nc1n[nH]c2cnc(-c3ccccc3)cc12 [SB-642124],0%
2,COc1cccc(C2=C(Nc3ccc(Cl)c(C(=O)O)c3)C(=O)NC2=O)c1 [SB-390769],0%
3,Cn1cc(-c2ccc3c(c2)CCN3C(=O)Cc2cccc(Cl)c2)c2c(N)ncnc21 [GSK2606590],47%
4,COc1cccc(-c2ccc3c(NC(=O)C4CC4)n[nH]c3n2)c1 [SB-710903],0%
5,Cc1ccc(C(=O)N2CC[C@@H](O)C2)cc1-n1c(C)cc(OCc2ccc(F)cc2F)c(Br)c1=O,0%
6,O=c1[nH]cc(-c2ccc(N3CCOCC3)cc2)c2sc(-c3cn[nH]c3)cc12 [GSK2276055],5%
7,COc1cc(Nc2ncc3c(C)nc(-c4cc5ccccc5[nH]4)n3n2)cc(OC)c1OC [GW869516],0%
8,O=C(Nc1cccc(-c2nn3ccccc3c2-c2ccnc(Nc3cccc(F)c3)n2)c1)c1c(F)ccc(F)c1Cl [GSK357952],10%
9,CSc1cccc2c(-c3ccncn3)c(-c3ccc(F)cc3)nn12 [GW514786],0%
10,COc1cc(Nc2nccc(-c3c(-c4cccc(NC(=O)c5c(F)cccc5F)c4)nn4ncccc34)n2)cc(OC)c1OC [GSK327238],61%
11,Cc1ccc(S(=O)(=O)Nc2ccc(Nc3nccc(Nc4cccc5[nH]ncc45)n3)cc2)cc1 [GSK581271],10%
12,O=C(Nc1cccc(-c2nn3ncccc3c2-c2ccnc(Nc3ccccc3)n2)c1)c1c(F)cccc1F [GSK198271],0%
13,Cl.c1ccc(-c2ccc3c(Nc4ccc5[nH]ncc5c4)ccnc3c2)nc1 [GW440137],18%
14,CN(C)S(=O)(=O)c1cc(-c2ccc3nccc(-c4cccc(S(N)(=O)=O)c4)c3c2)cnc1N [GSK1669921],39%
15,COc1ccc(CNC(=O)NC2CCN(c3ccnc(Nc4ccc(F)cc4)n3)CC2)cc1 [GSK1379788],1%
16,Cl.Cl.NCC(C(=O)Nc1cc(Br)c(-c2ccnc3[nH]ccc23)s1)c1ccccc1 (stereo not shown) [GSK1269851],0%
17,CCS(=O)(=O)c1ccc(OC)c(Nc2nccc(-c3c(-c4cccc(NC(=O)c5c(F)cccc5F)c4)nn4ncccc34)n2)c1 [GSK326180],19%
18,Fc1ccc(-c2ncn(C3CCNCC3)c2-c2ccnc(Oc3ccc(-c4ccccc4)cc3)n2)cc1 [SB-245391],12%
19,CN(c1ccc(NC(=O)Nc2cc(C(F)(F)F)ccc2F)cc1)c1ccnc(Nc2ccc(S(N)(=O)=O)cc2)n1 [GW809893],95.7%

row,Structure (SMILES),%Inh
1,Cc1ccc(F)c(C(=O)Nc2cccc(-c3nn4ccccc4c3-c3ccnc(Nc4cccc(F)c4)n3)c2)c1F [GSK361061],9%
2,CC(C)(C)c1ccc2nccc(Nc3cccc(O)c3)c2c1 [GW856795],18%
3,O=C(Nc1n[nH]c2cc(-c3ccoc3)ccc12)C1CC1 [SB-738481],13%
4,CCn1c(-c2nonc2N)nc2c(C#CC(C)(C)O)nc(OC[C@H](N)c3ccccc3)cc21 [GSK943949],0%
5,Cl.c1ccc(-c2ccc3c(Nc4ccc5[nH]ccc5c4)ccnc3c2)nc1 [GW440138],18%
6,Cn1cc(-c2[nH]c3cc(NC(=O)[C@H](N)C4CCCCC4)cc4c3c2C=NNC4=O)cn1,0%
7,C[C@@H]1CC[C@@H](C(=O)Nc2ccccc2)CN1c1cc(-c2ccc3c(N)n[nH]c3c2)nc(N)n1 [GSK2286062],0%
8,Nc1ncc(-c2cccnc2)c2scc(-c3ccc4c(c3)CCN4C(=O)Cc3ccccc3)c12 [GSK683281],50%
9,CC(=O)Nc1nc2cnc(Nc3cc(NC(=O)c4cccc(C5(C#N)CC5)c4Cl)ccc3C)nc2s1,0%
10,CCc1ccc(-c2ccc3c(c2)-c2c(cnn2C)S(=O)(=O)N3C)cc1,3%
11,COCCOCCOc1cc2ncc3c4ccc(C#N)cc4[nH]c3c2cc1OC,34%
12,Cc1ccc(C(=O)Nc2ccc(Nc3ccnc4cc(-c5nccs5)ccc34)cc2O)cc1.Cl [GW494702],1%
13,COc1cc(Nc2nccc(N3CCC(NC(=O)c4cc5ccccc5s4)C3)n2)cc(OC)c1OC (stereo not shown) [GSK1379760],13%
14,Cl.NC(=O)c1cccc(Nc2nccc(Nc3ccc(Oc4c(Cl)cccc4Cl)c(Cl)c3)n2)c1 [GW659009],80%
15,Cc1cccc(NC(=O)Nc2ccc(Oc3ncnc4ccn(C)c34)cc2)c1,17%
16,CNC(=O)c1ccccc1Nc1nc(Nc2ccc(N3CCOCC3)cc2)ncc1Cl.Cl [GSK1576028],100%
17,COc1cc2c(cc1OCCN1CCNCC1)ncc1c3ccc(C#N)cc3[nH]c21,0%
18,Cc1occc1-c1ncc(OC[C@@H](N)Cc2c[nH]c3ccccc23)cc1-c1ccc2[nH]nc(C)c2c1.O=C(O)C(F)(F)F [GSK682037],42%
